Bioassay records (PubChem)
Rtt109 Vps75 – C. albicans Rtt109 histone acetyltransferase inhibition; Q5AAJ8; purified Rtt109/Vps75, ThioGlo CoA-SH fluorescence, 4 h; inhibition, % at 34.9 µM; 330,000 tested, 0.16% active; AID 540336;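 active = inhibition of at least 50% in every replicate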
Target sequence (Q5AAJ8 whole entry, looked up): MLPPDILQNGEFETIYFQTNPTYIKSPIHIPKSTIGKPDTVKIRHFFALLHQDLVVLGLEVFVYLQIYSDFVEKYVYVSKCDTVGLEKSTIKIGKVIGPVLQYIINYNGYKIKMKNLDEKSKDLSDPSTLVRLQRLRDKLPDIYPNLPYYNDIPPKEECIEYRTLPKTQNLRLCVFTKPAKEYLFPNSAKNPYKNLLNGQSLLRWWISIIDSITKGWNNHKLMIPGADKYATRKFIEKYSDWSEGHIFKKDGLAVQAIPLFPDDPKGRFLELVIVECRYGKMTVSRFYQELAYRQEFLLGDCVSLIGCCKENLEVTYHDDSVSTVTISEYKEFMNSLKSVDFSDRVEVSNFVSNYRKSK
WT yeast gro inh – growth inhibition of WT yeast, mitochondrial fusion screen | mitochondrial fusion phenotypic screen, WT strain | inhibition, % at 10 µM | 190,000 tested, 2.1% active; in the data active = inhibition above about 58%; tested in S. cerevisiae
PHOSPHO1 block – inhibitors of human PHOSPHO1 phosphatase; Q8TCT1; recombinant PHOSPHO1, absorbance phosphatase assay; inhibition, % at 13.3 µM; 290,000 tested, 1.1% active; AID 1565; in the data active = inhibition above about 60%
Platelet DG rel – modulates dense granule release in human platelets | AID 1663 | inhibition, %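 (compounds screened at 7.5 µM in platelet-rich plasma)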 | human platelet-rich plasma, SFLLRN dense granule ATP release, luminescence | 300,000 tested, 0.22% active;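 active = mean replicate score, as percent of positive control, at or above 50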
SKKanGAS inh – inhibitors of SKKanGAS S. pyogenes growth in kanamycin (SK-promoter or general growth effect); BacTiter-Glo, 6 h; inhibition, % at 7.5 µM; 300,000 tested, 1.3% active;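 active = mean replicate score, as percent of positive control median, at least 50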;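 also: strain carries kanamycin resistance gene driven by streptokinase promoter and grows in 40 µg/ml kanamycin; loss of luminescence reflects streptokinase promoter inhibition or plain growth inhibition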
TPT1 inh – inhibitors of Candida albicans tRNA 2'-phosphotransferase TPT1; 300,000 tested, 0.81% active; inhibition, % at 5 µM; AID 1962; recombinant caTPT1, FP RNA substrate dephosphorylation;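 active = inhibition above the mean of all tested compounds plus 3 SD, set per screening campaign, cut at about 24% in these data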
Each line names hits and unclear results; the compound was inactive in the other large screens. This is a sample that favours compounds with a hit; in the whole collection about 3.9% have one here.

CCOC(=O)C1=CN(Cc2ccco2)S(=O)(=O)N(CC)C1c1ccc(F)c(Cl)c1 (centres undefined)	none (no result: WT yeast gro inh, PHOSPHO1 block, Platelet DG rel, SKKanGAS inh, TPT1 inh)
CN(c1ccc(C(=O)Nc2cccnc2)cc1)S(=O)(=O)c1ccc(Cl)cc1	PHOSPHO1 block 63 (no result: WT yeast gro inh)
COc1ccc(NC(=O)CC2CC3CCC2C3)cc1S(=O)(=O)N1CCOCC1 (centres undefined)	none (no result: WT yeast gro inh, PHOSPHO1 block, Platelet DG rel, SKKanGAS inh, TPT1 inh)
CCOC(=O)c1cc(S(=O)(=O)NC2CCC(C)CC2)cn1C (centres undefined)	PHOSPHO1 block 64 (no result: WT yeast gro inh)
O=C(CSCc1c(Cl)cccc1Cl)NCc1ccco1	Platelet DG rel 83.5
CC(=O)n1nc2nc(C)cc(C)c2c1N	none
O=C(CN1C(=O)/C(=C/c2ccco2)SC1=S)NC1CCS(=O)(=O)C1 (centres undefined)	none (no result: WT yeast gro inh)
CC(OC(=O)c1cccc(O)c1)C(=O)N(C)Cc1ccccc1 (centres undefined)	none (no result: WT yeast gro inh, PHOSPHO1 block)
O=c1[nH]c2ccc(NC(=S)Nc3ccc(Cl)cc3Cl)cc2[nH]1	none
CCC1=NN(C(=O)C(=O)Nc2ccc(OC)cc2)C(O)(C(F)(F)F)C1 (centres undefined)	PHOSPHO1 block 72
O=C(Nc1ccc(Cl)cc1)N[C@@H]1c2c(ccc3ccccc23)OC[C@@H]1CO	SKKanGAS inh 60
O=c1cc(O)nc(SCc2ccc(Cl)cc2)[nH]1	SKKanGAS inh 104
O=C(COC(=O)c1cccc(F)c1)NC(=O)NCc1ccccc1	none (no result: WT yeast gro inh, PHOSPHO1 block, Platelet DG rel, SKKanGAS inh, TPT1 inh)
CCOc1ccccc1NC(=O)C(NCCN(C)C)c1ccccc1 (centres undefined)	none
CC(C)(C)c1ccc(OCC(=O)NNC(=S)NC(=O)c2ccccc2[N+](=O)[O-])c(Br)c1	SKKanGAS inh 100
CC(OC(=O)CNC(=O)C12CC3CC(CC(C3)C1)C2)C(=O)Nc1ccc(N2CCOCC2)cc1 (centres undefined)	Platelet DG rel 85
COc1cccc(CNC(=O)CNC(=S)N(Cc2ccccc2)Cc2ccccc2F)c1	WT yeast gro inh 72 (no result: TPT1 inh)
C=CCn1c(COc2ccc(Cl)cc2)nnc1SCC(=O)NCC(=O)OCC	PHOSPHO1 block 100
Cc1ccc2nc(NC(=O)C3CCCN(S(=O)(=O)c4cccc5nonc45)C3)sc2c1 (centres undefined)	none (no result: Rtt109 Vps75, WT yeast gro inh)
O=C(O)c1ccc(N2C(=O)CC(SC(=NCc3ccc4c(c3)OCO4)Nc3ccc(F)cc3)C2=O)cc1 (centres undefined)	SKKanGAS inh 59
Cc1ccc(/C=N/n2c(-c3ccncc3)n[nH]c2=S)cc1	PHOSPHO1 block 90.8 (no result: TPT1 inh)
CCCCOc1ccc(C(=O)OCC(=O)N2CCOCC2)cc1	none (no result: WT yeast gro inh)
Cc1ccccc1-c1n[nH]c(=S)o1	PHOSPHO1 block 96
N/C(=N\N=C\c1ccc2c(c1)OCO2)SC1CC(=O)N(c2ccc(C(=O)O)cc2)C1=O (centres undefined)	none (no result: Rtt109 Vps75)
CCOC(=O)N1CC=C2C(C#N)=C(N)C(C#N)(C#N)[C@H](c3ccc(OCC)c(OCC)c3)[C@H]2C1	none
O=C(NC1CCCCC1)c1cc(S(=O)(=O)N2CCOCC2)c(Cl)cc1Cl	none (no result: WT yeast gro inh)
O=C(CN1CCN(c2ccccn2)CC1)Nc1ccc(Cl)c(C(F)(F)F)c1	none
CCOC(=O)C1=C(CC)Nc2ccccc2N=C1NC(=O)Nc1ccc(Cl)c(Cl)c1	SKKanGAS inh 93.2
C[C@H](NC(=O)c1ccc2ccccc2c1)C(=O)N1CCC2(CC1)NCCc1[nH]cnc12	none (no result: WT yeast gro inh)
Cc1ccc(CS(=O)Cc2ccc(C(=O)NCc3ccc(OC(C)C)cc3)o2)cc1 (centres undefined)	none (no result: WT yeast gro inh)
C/C(=N\Nc1nc2ccccc2s1)c1cccs1	SKKanGAS inh 50.3
CN(C)CCNC(=O)CNC(=S)N(Cc1ccccc1)Cc1ccccc1F	none
CSCC[C@@H](CO)NC(=O)c1ccc2nc(C3CCCCC3)oc2c1	none (no result: WT yeast gro inh)
CCCCn1c(SCC(=O)c2ccccc2)nc2c1c(=O)[nH]c(=O)n2C	SKKanGAS inh 80
CC(C)(C)N=C1NN=C(c2ccc(Cl)cc2)CS1	none (no result: WT yeast gro inh)
CC(=O)c1cccc(CN2CCN(Cc3ccc(F)cc3)C(CCO)C2)c1 (centres undefined)	PHOSPHO1 block 60.1 (no result: Rtt109 Vps75)
CCC(=O)NC(=S)NNC(=O)c1ccccc1[N+](=O)[O-]	PHOSPHO1 block 65
O=C1[C@H](c2ccccc2)[C@@H](c2ccccc2)N1c1ccncc1	none (no result: WT yeast gro inh, PHOSPHO1 block, Platelet DG rel, SKKanGAS inh, TPT1 inh)
COc1ccc(-c2nnc3sc(-c4ccco4)nn23)cc1OC	none
O=C1/C(=C/c2cccc3ccccc23)CCCc2ccccc21	WT yeast gro inh 63
